Screening results as filed in PubChem BioAssay.
Hits are enriched below; roughly 11% of the tested compounds scored in any of these assays.
Pf growth 48h: Primary qHTS for delayed death inhibitors of the malarial parasite plastid, 48 hour incubation; P. falciparum luciferase growth in erythrocytes, 48 h; Potency, µM (top dose mostly 28.7 µM), actives largely listed as inhibitors; actives 5.9% (n = 310,000)
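A one-generation exposure of luciferase-tagged malaria parasites in RPMI 1640/Albumax erythrocyte culture, 37 C and 5% CO2. Inhibition is inferred from decreased luminescence after adding detection reagent.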
NS1 function inh: qHTS Assay for Inhibitors of Influenza NS1 Protein Function; Potency, µM (doses to about 46.1 µM); actives 0.4% (n = 270,000); AID 2326, 2010; calls by dose curve; also: actives are rising curves; nearly all actives have a fitted effect of over 50% in size
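In this qHTS, NS1 from influenza A is expressed in budding yeast, where it slows growth. Cells are switched from glucose to 2% galactose medium (pH 6.0, -URA), treated with compound, and growth recovery is read at OD600.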
HCV inhibitor: qHTS Assay for Inhibitors of Hepatitis C Virus (HCV); Huh7.5.1 HCVcc-Cre infection, luciferase reporter, 44 h; Potency, µM (series often up to 41.8 µM), actives largely listed as inhibitors; actives 3.4% (n = 340,000)
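Whole-lifecycle infectious HCVcc-Cre system; cells 1,000/well, compound then virus (~0.5 moi) added 4 h after plating, 44 h culture. Luciferase read 15 sec following 15 min substrate incubation, room temp.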
Pf growth 96h: Primary qHTS for delayed death inhibitors of the malarial parasite plastid, 96 hour incubation | P. falciparum luciferase reporter growth, 96 h | Potency, µM (doses to about 28.7 µM), most hits filed as inhibitors | actives 6.9% (n = 320,000) | AID 504834, 2011
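Compounds incubated with erythrocytes infected by luciferase-expressing P. falciparum (2% hematocrit, 0.05% parasitemia final) for 96 hours, 37 C in 5% CO2. Growth inhibition scored as decreased luciferase luminescence.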
VACV mCherry inh: qHTS for Stage-Specific Inhibitors of Vaccinia Orthopoxvirus: mCherry Reporter Primary qHTS; Potency, µM (top dose mostly 36.5 µM), most hits filed as inhibitors; AID 720579, 2013; Vaccinia virus mCherry reporter infection, fluorescence; actives 0.63% (n = 310,000); calls by dose curve; tested in A549 cells; also: nearly all actives have a fitted effect of over 35% in size
Vaccinia Venus: qHTS for Stage-Specific Inhibitors of Vaccinia Orthopoxvirus: Venus Reporter Primary qHTS; Vaccinia virus Venus reporter expression, fluorescence; Potency, µM (doses to about 36.5 µM), actives largely listed as inhibitors; actives 0.46% (n = 330,000); AID 720580, 2013; calls by dose curve; tested in A549 cells; also: nearly all actives have a fitted effect of over 30% in size
Hits are given with their value; . = inactive; ? = inconclusive; / = no result shown; [ ] = dose if it differs, or a comment. Unless noted, calls follow the shape of the dose curve; as a rule, active = well fitted inhibition curve with a large enough effect; inconclusive = small, poorly fitted or top-dose-only effect, or another doubt; inactive = no such curve, though single readings can be large or run the other way.

SMILES	Pf growth 48h	NS1 function inh	HCV inhibitor	Pf growth 96h	VACV mCherry inh	Vaccinia Venus
Cc1c(N2C(=O)c3ccccc3C2=O)c(=O)n(-c2ccccc2)n1C	.	.	.	.	/	.
COc1ccc(N/C=C/C(=O)c2ccccc2)cc1	.	.	.	.	/	/
CCOC(=O)N1CCN(S(=O)(=O)c2ccc(F)c(C(=O)Nc3ccc(C(C)C)cc3)c2)CC1	?	.	.	?	.	.
CCc1c(C)nc2cc(-c3cc(OC)cc(OC)c3)nn2c1N1CCN(CCN2CCOCC2)CC1	1.31µM	.	?	.	/	?
COc1ccc(-c2c(-c3ccccc3)c(C(=O)C(=O)NCCCN(C)C)n3ccc4cc(OC)c(OC)cc4c23)cc1OC	/	.	?	2.9µM	.	.
Cc1sc2ncn(CC(=O)Nc3ccccc3F)c(=O)c2c1-c1ccccc1	.	/	?	.	.	.
O=C(Nc1cccc(-c2nnc(-c3ccccc3)o2)c1)C1CC1	?	.	14µM	.[1.15 µM]	.	.
CNC(=O)c1c(NC(=O)C2=COCCO2)sc2c1CCCC2	.	.	?	13.1µM	?	.
CCc1ccc(C(c2ccc(CC)cc2)C(Cl)Cl)cc1	?	/	.	?	.	.
Cc1ccc(Cl)cc1NC(=S)N1CCC(c2ccccc2)C1 (stereo not drawn)	11.7µM	.	.	?	.	.
CSC1=N/C(=C/c2cccnc2)C(=O)N1Cc1ccc(Cl)cc1	6.6µM	.	.	?	/	/
Cn1c(N)c(Sc2ccc(F)cc2)c(=O)n(C)c1=O	.	/	.	.	.	.
CCc1ccc2[nH]c3nc(SCC(=O)NCC4CCCO4)nnc3c2c1 (stereo not drawn)	.	.	?	.	.	.
O=C1C(Cl)=C(Nc2ccc3cn[nH]c3c2)C(=O)c2ccccc21	12µM	.	4µM	8.3µM	?	8.9µM
CSc1ccc(/C=C2\C=Cc3ccc([N+](=O)[O-])cc32)cc1	/	/	/	/	.	.
Cc1cccc(NCc2cc(Cl)ccc2O)n1	6.6µM	.	.	.	.	.
CC1(OC(=O)CCc2ccccc2)C(=O)C=C2C=C(c3ccc(C#N)cc3)N(Cc3ccccc3)C=C2C1=O (stereo not drawn)	?	.	.	?	.	.
C/C(=N\N1CCN(Cc2ccc(Cl)cc2)CC1)c1ccc([N+](=O)[O-])cc1	.	.	11.2µM	.	.	.
O=[N+]([O-])c1ccc(/C=N/Nc2nc3ccccc3o2)cc1	.	.	.	9.28µM	/	/
O=C(CCN1C(=O)c2ccccc2C1=O)Nn1cnnc1	.	.	.	2.9µM	.	.
CCc1ccc(NC(=S)Nc2cccc3cnccc23)cc1	?	/	10µM	?	.	.
CCNC(=O)COC(=O)c1ccc(NS(=O)(=O)c2ccc3c(c2)OCCO3)cc1	.	/	.	.	.	.
CCOC(=O)c1sc(=S)n(-c2ccccc2Cl)c1SC	13µM	.	.	2.6µM	.	.
COc1ccc(S(=O)(=O)N2CCC(C(=O)N(CC(C)C)C3CCS(=O)(=O)C3)CC2)cc1OC (stereo not drawn)	.	/	.	.	.	.
CSc1ccccc1OCc1cc(C(=O)N2CCC(Oc3cccnc3)CC2)no1	13µM	.	/	?	/	/
SMILES	Pf growth 48h	NS1 function inh	HCV inhibitor	Pf growth 96h	VACV mCherry inh	Vaccinia Venus
CC1(OC(=O)CCc2ccccc2)C(=O)C=C2C=C(c3ccc(C#N)cc3)N(C3CC3)C=C2C1=O (stereo not drawn)	13µM	.	.	?	.	.
Cc1cc(NCCCn2ccnc2)n2nc(C)c(-c3ccccc3)c2n1	/	.	?	12µM	/	/
Cc1ccc(-c2nnc3c4ccccc4c(C)nn23)cc1S(=O)(=O)N1CCN(C)CC1	/	.	.	/	/	/
Cn1c(C(=O)NCc2cccs2)cc2oc3ccccc3c21	.	.	?	/	10µM	.
CCCN(CCC)S(=O)(=O)c1cccc(-c2csc(C)n2)c1	10µM	.	.	?	.	.
Cc1nc2c(C(=O)NCCc3ccccc3Cl)c[nH]n2c(=O)c1Cl	.	.	.	10.4µM	.	.
